This note sets out measurements from PubChem BioAssay (NCI).

Where “and” joins values, the source holds several entries; their conditions need not be identical. Identical values can stand only once. About 83,000 compounds went through this panel and 20% of them were active in at least one assay; those are over-represented in the sample as a whole.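 96-well plates, one dose, 48 hours. Percent growth reported; active if below 10.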 Unmarked numbers belong to inactive results. Calls of active or inactive are those of the source.

For the test, the system named is DU-145 prostate. The test can be described thus: NCI-60 one-dose screen, 48 h (100 = growth as untreated, 0 = no growth, -100 = all killed). The conditions noted are these: 10 µM unless noted.
As to `O=C(O)C(Br)CBr` (configuration not stated), the growth is 106%. `COC(=O)CCP(CCC(=O)OC)c1ccccc1`: the growth is 110%. As for `COc1ccc(N)cc1N`, the growth is 120%. As for `CC1=C(C)C(=O)O[C@@H]([C@](C)(O)[C@]2(O)CC[C@@]3(O)[C@@H]4C[C@H]5O[C@]56CC=CC(=O)[C@]6(C)[C@H]4CC[C@]23C)C1`, the figure is 7.11% (active); as for `O=C(O)c1ccc(=O)[nH]c1`, 114% and 111%. The result for `O=S(=O)(F)c1cccc(Cl)c1C[P+](c1ccccc1)(c1ccccc1)c1ccccc1` reads 109%; that for `O=[N+]([O-])c1c(Cl)cc(Cl)c([N+](=O)[O-])c1Cl`, 81.3%; that for `O=C(O)CNCP(=O)(O)O`, 121%. As for `CCCCOC(N)=O`, the growth was 109%. As for `OCCN=Cc1c[nH]c2ccccc12`, the growth was 114%.

On to `CC1=C2[C@H]3OC(=O)[C@@H](C)[C@@H]3CC[C@@]2(C)C=CC1=O`, for which the growth was 109%.

For the compound `CCOC(=O)c1ccccc1C(=O)OCC`, the growth was 118%. On to `CC(Oc1ccc(-c2ccccc2)cc1)C(=O)O` (configuration not stated), for which the growth was 113%.

For `O=[N+]([O-])c1ccc(CI)cc1`, the growth is 105%. As for `CN1[C@@H](CC(=O)c2ccccc2)CCC[C@H]1CC(=O)c1ccccc1`, the figure is 108%; as for `O=S1(=O)OCCO1`, 104%. `Cc1cc[n+](CCc2ccccc2)cc1`: the growth is 95.3% and 115%. As for `CN1C2CCC1[C@@H](COC(=O)c1ccccc1)[C@@H](O)C2` (some centres not stated), the figure is 112%. Take `Cc1cc(N)ccc1N`: the growth was 115%. On to `COC(=O)C1=CO[C@@H](C)[C@@H]2CN3CCc4c([nH]c5cc(OC)ccc45)[C@@H]3C[C@H]12`, for which the growth was 104%.

Turning to `Cc1ccc(C(=O)O[C@H](C(=O)O)[C@H](OC(=O)c2ccc(C)cc2)C(=O)O)cc1`, the growth is 110%. As for `C=CC1CN2CCC1CC2C(O)c1ccnc2ccccc12` (configuration not stated), the growth was 111%.

For the compound `COC12CC3C4=CCOC5CC(=O)N6c7ccccc7C1(CCN2C4)C6C53` (configuration not stated), the growth is 117%. Consider `CC1(C)CN=C(NN=C(/C=C/c2ccc(C(F)(F)F)cc2)/C=C/c2ccc(C(F)(F)F)cc2)NC1`, for which the growth is -13.7% (active). As to `CC1=CC(=O)CCC12CCOC2=O` (configuration not stated), the growth was 106%. The result for `CCCn1cc2c3c(cccc31)[C@H]1C[C@@H](C)CN(C)[C@@H]1C2` reads 99.8%; that for `COc1cc(-c2ccc(N)c(OC)c2)ccc1N`, 103%; that for `O=C(O)c1cc([N+](=O)[O-])cc([N+](=O)[O-])c1`, 109%. For `ClCc1ccc(Cl)c(Cl)c1`, the growth was 106%.

As to `NC(=O)Oc1cc(OC(N)=O)cc(N(CCCl)CCCl)c1`, the growth was 34.3%.

In the case of `CCC(=O)C(CC(C)[N+](C)(C)C)(c1ccccc1)c1ccccc1` (configuration not stated), the growth is 112%. As for `CNC(=O)CCl`, the figure is 114%.
